Reference: PubChem BioAssay AID1159580 (chemical genetic matrix, 2015)
Where “and” joins values, the source holds several entries; their conditions need not be identical. Identical values can stand only once. The campaign covered roughly 5,500 compounds. About 2,000 (36%) were called active. Not shown: some 18% with an inconclusive outcome. Rule as the data show it: active = normalized growth mostly below about 0.91 (no sharp cut-off); inconclusive = no clear call, values can overlap the other calls; inactive = mostly above about 0.92. The list shows a part of the results.

Assay: chemical genetic growth profiling, strain panel (AID 1159580);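 also: tested at 20 µM; growth read once vehicle control cultures reached saturation at 30 °C; 1 = growth at the plate median or of vehicle wells; lower values mean less growth of the strain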
Settings: S. cerevisiae deletion strains, growth OD

Measured: normalized growth

C/C=C/c1ccc2c(c1)OCO2
inactive: locus YAL013W, strain DEP1, hits give low values 1.01 | locus YAL021C, strain ccr4, hits give low values 1.02 | locus YAL026C, strain drs2, hits give low values 1.02 | locus YAL030W, strain snc1, hits give low values 1.02 | locus YBL061C, strain skt5, hits give low values 1.02 | locus YBR009C, strain hhf1, hits give low values 1.02 | locus YBR021W, strain FUR4, hits give low values 1.02 | locus YBR023C, strain chs3, hits give low values 1.02 | locus YBR171W, strain sec66, hits give low values 1.03 | locus YBR229C, strain ROT2, hits give low values 1.01 | locus YBR231C, strain swc5, hits give low values 1.02 | locus YBR279W, strain paf1, hits give low values 1.02 | locus YCL011C, strain gbp2, hits give low values 1.01 | locus YCL016C, strain dcc1, hits give low values 1.02 | locus YCL029C, strain bik1, hits give low values 1.01 | locus YCL061C, strain MRC1, hits give low values 1 | locus YCL069W, strain vba3, hits give low values 1.02 | locus YCR088W, strain abp1, hits give low values 1.02 | locus YDL005C, strain med2, hits give low values 1.02 | locus YDL035C, strain GPR1, hits give low values 1.02 | locus YDL040C, strain nat1, hits give low values 1.02 | locus YDL074C, strain BRE1, hits give low values 1.07 | locus YDL101C, strain DUN1, hits give low values 1.02 | locus YDL134C, strain PPH21, hits give low values 1 | locus YDL185W, strain tfp1, hits give low values 0.998 | locus YDL192W, strain arf1, hits give low values 1.01 | locus YDR001C, strain nth1, hits give low values 1 | locus YDR069C, strain doa4, hits give low values 1.04 | locus YDR101C, strain arx1, hits give low values 1.04 | locus YDR137W, strain rgp1, hits give low values 0.994 | locus YDR150W, strain NUM1, hits give low values 1.01 | locus YDR159W, strain sac3, hits give low values 1.02 | locus YDR162C, strain NBP2, hits give low values 1 | locus YDR195W, strain ref2 0.988 | locus YDR297W, strain sur2, hits give low values 1.02 | locus YDR318W, strain mcm21, hits give low values 0.991 | locus YDR334W, strain swr1, hits give low values 1.02 | locus YDR335W, strain msn5, hits give low values 1.02 | locus YDR388W, hits give low values 1.01 | locus YDR392W, strain spt3, hits give low values 0.912 | locus YDR502C, strain sam2, hits give low values 1.01 | locus YEL003W, strain gim4, hits give low values 1.02 | locus YEL037C, strain rad23, hits give low values 1.01 | locus YEL061C, strain CIN8 (second series), hits give low values 1.01 | locus YEL061C, strain CIN8, hits give low values 1.01 | locus YER015W, strain faa2, hits give low values 1.01 | locus YER016W, strain bim1, hits give low values 1.02 | locus YER110C, hits give low values 1.01 | locus YER111C, strain swi4, hits give low values 1.01 | locus YER155C, strain BEM2 (second series), hits give low values 0.997 | locus YER155C, strain BEM2, hits give low values 1.01 | locus YER167W, strain BCK2, hits give low values 1.01 | locus YFR010W, strain ubp6, hits give low values 1.02 | locus YGL078C, strain dbp3, hits give low values 1.02 | locus YGL086W, strain mad1, hits give low values 1.05 | locus YGL167C, strain pmr1, hits give low values 1.02 | locus YGL173C, strain kem1, hits give low values 1.02 | locus YGL227W, strain vid30, hits give low values 1.02 | locus YGL240W, strain doc1, hits give low values 1.01 | locus YGL248W, strain PDE1, hits give low values 1.02 | locus YGL253W, strain hxk2, hits give low values 1.02 | locus YGR078C, strain PAC10, hits give low values 1.01 | locus YGR135W, strain pre9, hits give low values 1.01 | locus YGR252W, strain gcn5, hits give low values 0.972 | locus YHR013C, strain ard1, hits give low values 1.09 | locus YHR027C, strain rpn1, hits give low values 1.02 | locus YHR030C, strain SLT2, hits give low values 1.01 and 0.978 | locus YHR079C, strain IRE1 (second series), hits give low values 1 | locus YHR079C, strain IRE1, hits give low values 0.98 | locus YHR094C, strain hxt1, hits give low values 0.994 | locus YHR129C, strain ARP1, hits give low values 1.01 | locus YHR142W, strain chs7, hits give low values 1.03 | locus YHR200W, strain rpn10, hits give low values 1.01 | locus YIL066C, strain RNR3, hits give low values 1.02 | locus YIL073C, strain SPO22, hits give low values 1.06 | locus YIL125W, strain kgd1, hits give low values 1.01 | locus YIR030C, strain dcg1, hits give low values 0.998 | locus YJL092W, strain hpr5, hits give low values 1.01 | locus YJL095W, strain BCK1 (second series), hits give low values 1.02 | locus YJL095W, strain BCK1, hits give low values 1.02 and 0.98 | locus YJL115W, strain asf1, hits give low values 1.03 | locus YJL129C, strain trk1, hits give low values 1.03 | locus YJL134W, strain LCB3, hits give low values 1.01 | locus YJL154C, strain vps35, hits give low values 1 | locus YJL164C, strain tpk1, hits give low values 1.01 | locus YJL166W, strain qcr8, hits give low values 1.01 | locus YJL168C, strain set2, hits give low values 1.01 | locus YJL187C, strain SWE1 (second series), hits give low values 1.03 | locus YJL187C, strain SWE1, hits give low values 1.01 | locus YJR043C, strain POL32, hits give low values 1.02 | locus YJR066W, strain TOR1, hits give low values 0.948
